Reference: the supplement of paper PMC10849652
Targets with a hit are over-represented here; the source holds about 8,800 in all. About 0.5% of all pairs of compound and target were hits.

Key:
Test in all cases: log2 fold change, soluble protein after heating vs DMSO (PISA); higher = thermal stabilisation; K562 lysate, 10 uM; active = over 0.2 and 3.5 SD of the protein, either way, in both replicates (recomputed)
[1] = compound: C=CC(=O)N1CCC[C@@H](n2nc(-c3ccc(Oc4ccccc4)cc3)c3c(N)ncnc32)C1 [ibrutinib]
How it was run: (§1)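 To prepare the extract, K562 pellets were dounce-homogenised in PBS pH 7.4 with 1 mM MgCl2, giving crude material at 1 mg/mL protein. This was treated with 10 μM compound for 30 min, then heated in aliquots for 3 min over 48°C-58°C before pooling and addition of NP-40 to 0.5% at 4°C. Centrifugation at 21,000xg for 90 min left soluble protein in the supernatant, which TMTpro 16plex LC-MS/MS quantified with equalised channel sums. Results are log-two fold changes in thermal stability compared with solvent controls, from duplicates.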

[2] = compound: CC(=O)c1cnc2ccc(-c3cc(Cl)c(O)c(Cl)c3)nc2c1N[C@H]1CC[C@H](CN(C)C)CC1
How it was run: as §1

[3] = compound: CC(C)(C)Cn1c(N)nc2ccc(-c3[nH]c(C(C)(C)C)nc3-c3ccc(F)cc3)nc21 [ralimetinib]
How it was run: as §1

[4] = compound: CC(C)(O)CC(=O)NCCn1ccc2ncnc(Nc3ccc(Oc4cccc(C(F)(F)F)c4)c(Cl)c3)c21
How it was run: as §1

[5] = compound: CC(C)C1=C2N=C(C=C(N2N=C1)NCC3=CC=CC=C3)NCCCCCCN
How it was run: as §1

[6] = compound: CC1=C(C(CC(=O)N1)C2=CC=C(C=C2)C(F)(F)F)C(=O)NC3=C(C=C4C(=C3)C=NN4)F
How it was run: as §1

[7] = compound: CC1=C(C2=C(C=C1)C(=O)C3=CC=CC=C3N2CCCN)C
How it was run: as §1

[8] = compound: CC1=C(C=C(C=C1)NC(=O)C2=CC(=CC=C2)C(C)(C)C#N)NC3=CC4=C(C=C3)N=CN(C4=O)C
How it was run: as §1

[9] = compound: CC1=C(C=C(C=C1)NC(=O)C2=CC(=CC=C2)N(C)C)NC(=O)C3=CC=C(C=C3)O
How it was run: as §1

[10] = compound: CC1=CC=C(C=C1)SC2=C3C=C(SC3=CN=C2)C(=O)N
How it was run: as §1

Measured: log2 fold change

PI4K2B (UniProt Q8TCG2)
inactive: [1] -0.028 | [2] 0.04 | [3] 0.103 | [4] 0.069 | [5] -0.063 | [6] -0.075 | [7] -0.005 | [8] -0.082 | [9] 0.001 | [10] 0.005

PFDN2 (UniProt Q9UHV9)
inactive: [1] 0.103 | [2] 0.006 | [3] 0.08 | [4] 0.08 | [5] 0.005 | [6] 0.016 | [7] 0.034 | [8] -0.017 | [9] -0.033 | [10] -0.022

PGLS (UniProt O95336)
inactive: [1] 0.012 | [2] -0.08 | [3] 0.06 | [4] 0.008 | [5] 0.001 | [6] -0.012 | [7] -0.075 | [8] 0.038 | [9] -0.003 | [10] 0.077

PRKCA (UniProt P17252)
active: [2] 0.366
inactive: [1] 0.015 | [3] -0.012 | [4] 0.069 | [5] 0.032 | [6] -0.015 | [7] -0.094 | [8] -0.002 | [9] 0.033 | [10] -0.045

PPFIA2 (UniProt O75334)
Sequence of UniProt O75334 (O75334 whole entry, looked up): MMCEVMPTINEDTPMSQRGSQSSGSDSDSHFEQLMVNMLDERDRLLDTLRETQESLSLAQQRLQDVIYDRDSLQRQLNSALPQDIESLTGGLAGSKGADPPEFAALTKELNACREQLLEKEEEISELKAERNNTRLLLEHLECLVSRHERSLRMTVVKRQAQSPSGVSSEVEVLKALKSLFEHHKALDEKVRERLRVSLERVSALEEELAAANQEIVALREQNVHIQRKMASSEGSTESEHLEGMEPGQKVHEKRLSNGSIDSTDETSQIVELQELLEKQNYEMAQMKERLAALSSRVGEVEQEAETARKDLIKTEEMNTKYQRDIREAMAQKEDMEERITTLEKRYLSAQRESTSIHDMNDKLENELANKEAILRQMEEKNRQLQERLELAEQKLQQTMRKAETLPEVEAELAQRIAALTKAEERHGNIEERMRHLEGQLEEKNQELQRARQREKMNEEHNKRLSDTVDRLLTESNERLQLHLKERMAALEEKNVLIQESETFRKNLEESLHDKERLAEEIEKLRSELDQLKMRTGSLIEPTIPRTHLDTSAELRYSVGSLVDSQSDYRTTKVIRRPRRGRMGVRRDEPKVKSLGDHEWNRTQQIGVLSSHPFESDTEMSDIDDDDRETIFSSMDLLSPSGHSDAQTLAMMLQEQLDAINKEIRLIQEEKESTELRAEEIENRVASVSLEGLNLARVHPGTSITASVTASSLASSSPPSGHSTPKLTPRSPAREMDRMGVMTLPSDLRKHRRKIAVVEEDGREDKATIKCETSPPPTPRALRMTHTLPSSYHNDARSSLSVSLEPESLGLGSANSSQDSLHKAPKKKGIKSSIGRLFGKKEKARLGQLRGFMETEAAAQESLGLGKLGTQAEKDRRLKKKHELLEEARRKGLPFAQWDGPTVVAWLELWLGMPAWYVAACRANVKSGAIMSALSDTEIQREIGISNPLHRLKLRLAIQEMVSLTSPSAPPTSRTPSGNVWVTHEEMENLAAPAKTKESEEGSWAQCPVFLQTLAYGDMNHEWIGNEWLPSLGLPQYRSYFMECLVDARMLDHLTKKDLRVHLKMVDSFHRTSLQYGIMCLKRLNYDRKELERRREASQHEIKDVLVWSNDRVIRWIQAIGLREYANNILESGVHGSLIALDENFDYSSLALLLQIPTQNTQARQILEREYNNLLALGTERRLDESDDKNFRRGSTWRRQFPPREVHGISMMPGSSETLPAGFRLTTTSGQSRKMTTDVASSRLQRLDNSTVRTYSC
inactive: [1] -0.013 | [2] 0.01 | [3] 0.085 | [4] 0.015 | [5] 0.006 | [6] 0.041 | [7] 0.02 | [8] 0.047 | [9] 0.033 | [10] -0.022

PITRM1 isoform 2 (UniProt Q5JRX3)
Sequence of UniProt Q5JRX3 (Q5JRX3 whole entry, looked up): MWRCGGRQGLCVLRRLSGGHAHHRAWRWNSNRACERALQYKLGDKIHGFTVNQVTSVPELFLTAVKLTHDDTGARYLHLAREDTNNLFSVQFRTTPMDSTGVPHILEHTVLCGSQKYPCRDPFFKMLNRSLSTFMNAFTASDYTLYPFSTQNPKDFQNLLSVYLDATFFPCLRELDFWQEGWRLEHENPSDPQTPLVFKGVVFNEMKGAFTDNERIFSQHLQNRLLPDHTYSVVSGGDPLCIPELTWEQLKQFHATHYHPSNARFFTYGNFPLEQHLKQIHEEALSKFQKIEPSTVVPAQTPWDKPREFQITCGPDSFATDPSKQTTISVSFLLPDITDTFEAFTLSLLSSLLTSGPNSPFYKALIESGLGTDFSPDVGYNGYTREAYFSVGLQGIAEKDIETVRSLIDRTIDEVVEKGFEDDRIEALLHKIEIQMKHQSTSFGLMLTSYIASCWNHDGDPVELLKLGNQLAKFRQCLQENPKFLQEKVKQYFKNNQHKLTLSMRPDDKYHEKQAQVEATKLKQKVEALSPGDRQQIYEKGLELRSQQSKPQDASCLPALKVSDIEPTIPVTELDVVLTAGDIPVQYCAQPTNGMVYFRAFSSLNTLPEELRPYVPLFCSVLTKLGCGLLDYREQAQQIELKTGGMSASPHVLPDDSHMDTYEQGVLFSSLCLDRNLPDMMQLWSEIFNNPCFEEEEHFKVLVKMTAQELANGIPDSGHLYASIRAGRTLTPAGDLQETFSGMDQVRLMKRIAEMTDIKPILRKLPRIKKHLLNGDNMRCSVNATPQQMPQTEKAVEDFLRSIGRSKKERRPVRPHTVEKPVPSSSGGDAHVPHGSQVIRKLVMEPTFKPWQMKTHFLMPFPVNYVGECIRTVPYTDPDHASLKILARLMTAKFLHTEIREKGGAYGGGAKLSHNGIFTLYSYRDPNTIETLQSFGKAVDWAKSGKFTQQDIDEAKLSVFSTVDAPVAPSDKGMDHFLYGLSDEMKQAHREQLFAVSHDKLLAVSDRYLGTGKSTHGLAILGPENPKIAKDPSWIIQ
inactive: [1] 0.007 | [2] -0.004 | [3] 0.134 | [4] -0.009 | [5] -0.019 | [6] 0.001 | [7] -0.021 | [8] -0.001 | [9] -0.005 | [10] 0.012

PRPF6 (UniProt O94906)
inactive: [1] 0 | [2] 0 | [3] 0.038 | [4] 0.022 | [5] 0.005 | [6] -0.008 | [7] 0.001 | [8] -0.022 | [9] 0.053 | [10] 0.007

PDPK1 (UniProt O15530)
inactive: [1] 0.026 | [2] 0.236 | [3] 0.067 | [4] -0.075 | [5] 0.021 | [6] 0.163 | [7] -0.034 | [8] -0.056 | [9] -0.006 | [10] -0.021

PHC1 (UniProt P78364)
Sequence of UniProt P78364 (P78364 whole entry, looked up): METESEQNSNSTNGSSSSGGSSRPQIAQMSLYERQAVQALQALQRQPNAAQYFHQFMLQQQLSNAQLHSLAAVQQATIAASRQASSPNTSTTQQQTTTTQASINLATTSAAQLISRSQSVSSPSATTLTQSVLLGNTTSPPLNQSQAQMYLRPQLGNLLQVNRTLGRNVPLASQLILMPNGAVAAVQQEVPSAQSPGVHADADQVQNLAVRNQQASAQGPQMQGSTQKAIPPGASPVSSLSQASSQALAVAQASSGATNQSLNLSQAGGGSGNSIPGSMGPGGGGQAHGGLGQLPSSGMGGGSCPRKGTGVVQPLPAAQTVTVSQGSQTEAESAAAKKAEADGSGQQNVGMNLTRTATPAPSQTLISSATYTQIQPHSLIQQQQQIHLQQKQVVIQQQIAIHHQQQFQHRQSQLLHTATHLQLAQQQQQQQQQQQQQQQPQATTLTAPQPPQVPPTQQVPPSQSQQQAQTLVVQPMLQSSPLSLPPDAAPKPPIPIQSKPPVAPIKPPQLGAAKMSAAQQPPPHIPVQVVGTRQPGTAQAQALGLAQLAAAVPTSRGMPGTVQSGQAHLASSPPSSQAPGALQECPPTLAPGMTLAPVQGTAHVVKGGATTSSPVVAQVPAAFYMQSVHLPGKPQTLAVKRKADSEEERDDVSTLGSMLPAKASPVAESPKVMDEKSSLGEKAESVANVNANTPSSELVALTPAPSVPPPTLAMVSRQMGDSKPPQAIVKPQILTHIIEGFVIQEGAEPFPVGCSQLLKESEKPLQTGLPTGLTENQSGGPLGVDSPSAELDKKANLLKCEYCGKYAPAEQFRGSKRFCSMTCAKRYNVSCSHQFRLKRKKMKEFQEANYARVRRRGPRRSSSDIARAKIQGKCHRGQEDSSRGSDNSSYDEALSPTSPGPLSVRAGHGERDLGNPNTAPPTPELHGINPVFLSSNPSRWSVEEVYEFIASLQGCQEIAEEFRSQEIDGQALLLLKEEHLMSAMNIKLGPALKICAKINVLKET
inactive: [1] 0.027 | [6] 0.044 | [7] -0.117
active: [8] 0.443

PHGDH, A0A286YFE1
inactive: [1] 0.032 | [2] 0.084 | [7] -0.458 | [10] 0.107

PRR4 (UniProt Q16378)
Sequence of UniProt Q16378 (Q16378 whole entry, looked up): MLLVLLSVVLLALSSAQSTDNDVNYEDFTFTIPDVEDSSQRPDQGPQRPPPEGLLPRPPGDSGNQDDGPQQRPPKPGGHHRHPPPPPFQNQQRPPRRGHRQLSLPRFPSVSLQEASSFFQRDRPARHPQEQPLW
inactive: [2] -0.009 | [3] -0.188 | [4] 0.305 | [5] 1.86 | [6] 1.73 | [9] 0.1 | [10] -0.23

PDIA4, A0A499FI48
inactive: [7] -0.017 | [8] -0.066

PIM1 isoform 2 (UniProt P11309)
Sequence of UniProt P11309 (P11309 whole entry, looked up): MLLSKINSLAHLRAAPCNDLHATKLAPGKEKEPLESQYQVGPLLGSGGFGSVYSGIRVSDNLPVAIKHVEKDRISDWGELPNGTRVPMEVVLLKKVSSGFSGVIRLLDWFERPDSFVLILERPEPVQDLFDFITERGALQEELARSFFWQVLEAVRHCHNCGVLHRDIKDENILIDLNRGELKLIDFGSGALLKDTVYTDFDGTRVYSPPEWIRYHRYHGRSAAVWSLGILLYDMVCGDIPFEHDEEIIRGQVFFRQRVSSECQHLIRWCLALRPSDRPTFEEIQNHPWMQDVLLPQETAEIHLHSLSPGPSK
inactive: [1] -0.138 | [3] 0.042 | [4] 0.122 | [5] -0.038 | [6] -0.014 | [7] 0.054 | [8] 0.01 | [9] 0.054

POLR2M (UniProt Q6EEV4)
inactive: [1] 0.005 | [2] -0.07 | [5] -0.109 | [7] 0.007 | [8] 0.157 | [10] 0.078

PFKFB4 (UniProt Q16877)
Sequence of UniProt Q16877 (Q16877 whole entry, looked up): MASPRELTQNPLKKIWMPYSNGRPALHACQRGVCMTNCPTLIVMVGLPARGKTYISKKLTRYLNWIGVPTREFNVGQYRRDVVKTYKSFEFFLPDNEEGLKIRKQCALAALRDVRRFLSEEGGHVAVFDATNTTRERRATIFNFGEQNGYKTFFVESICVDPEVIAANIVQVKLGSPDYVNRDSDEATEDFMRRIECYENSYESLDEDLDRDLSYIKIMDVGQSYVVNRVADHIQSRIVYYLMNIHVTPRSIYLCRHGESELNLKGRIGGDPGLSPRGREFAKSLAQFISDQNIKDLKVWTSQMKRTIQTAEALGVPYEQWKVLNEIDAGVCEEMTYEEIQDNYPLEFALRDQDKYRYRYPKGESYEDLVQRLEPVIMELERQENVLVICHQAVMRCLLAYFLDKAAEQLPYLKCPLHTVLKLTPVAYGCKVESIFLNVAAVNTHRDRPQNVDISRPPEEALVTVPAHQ
inactive: [1] 0.022 | [2] -0.005 | [3] 0.1 | [4] -0.032 | [5] -0.004 | [7] -0.008 | [8] -0.003 | [9] 0.093 | [10] 0.011

PPM1H (UniProt Q9ULR3)
inactive: [1] 0.058 | [2] -0.032 | [3] -0.008 | [4] -0.035 | [5] 0.019 | [7] -0.028 | [8] 0.048 | [9] -0.007 | [10] 0.02

PPP1R14C (UniProt Q8TAE6)
Sequence of UniProt Q8TAE6 (Q8TAE6 whole entry, looked up): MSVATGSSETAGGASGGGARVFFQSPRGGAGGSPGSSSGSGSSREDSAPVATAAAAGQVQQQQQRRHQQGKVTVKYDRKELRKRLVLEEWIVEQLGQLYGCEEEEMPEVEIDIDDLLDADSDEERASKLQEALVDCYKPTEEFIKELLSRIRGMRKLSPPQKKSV
inactive: [1] 0.067 | [2] 0.007 | [3] 0.057 | [4] 0.042 | [6] -0.028 | [7] -0.097 | [9] -0.123 | [10] 0.068

PDE4DIP (UniProt E9PS60)
inactive: [5] 0.037 | [6] -0.113 | [7] 0.076 | [8] 0.234
